The target in experiment [1] is Nuclear receptor subfamily 1 group I member 3 (Homo sapiens) (UniProt Q14994). Nature of the experiment: ATG_CAR_TRANS: Attagene TRANS-FACTORIAL HepG2 Assay for human Constitutive Androstane Receptor (CAR) (AID 2282969).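 Further: activators raise reporter mRNA above DMSO so AC50 marks induction.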 The note with it: HepG2 Attagene TRANS-FACTORIAL CAR reporter. In a few lines:
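Readout is reporter mRNA induction, quantified by fluorescent primer extension and capillary electrophoresis after RT-PCR. Cells were HepG2 transiently carrying chimeric NR-Gal4 constructs with GAL4-UAS reporters, treated for 24 h; activity scored upward from DMSO.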

Experiment [2] has as its target Estrogen receptor (Homo sapiens) (UniProt P03372). Nature of the experiment: ATG_ERa_TRANS: Attagene TRANS-FACTORIAL HepG2 Assay for human Estrogen Receptor alpha (ERa) (AID 2282970). The note with it: HepG2 Attagene TRANS ERa GAL4 reporter, mRNA. In a few lines: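 HepG2 cells transiently transfected with multiplexed GAL4-UAS reporter units; ERa activity read via exogenous chimeric NR-Gal4 protein. After 24 hour compound exposure, reporter mRNA measured by RT-PCR with 6-FAM labelling and capillary electrophoresis; gain-of-signal fitted relative to DMSO.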

Experiment [3] has as its target X-box-binding protein 1 (Homo sapiens) (UniProt P17861). In words: ATG_Xbp1_CIS: Attagene CIS-FACTORIAL HepG2 Assay for human X-box Binding Protein 1 (XBP1) (AID 2282972; active means hit-call score of the fitted dose curve at least 0.9, where 1 is the maximum; inactive means score below 0.9). Particulars: HepG2 XBP1 cis-element reporter, Attagene multiplex; actives raise or lower the signal. The gist of the method:
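HepG2 cells transiently transfected with multiple cis-element reporter units report endogenous TF activity; 24 h exposure, then reporter mRNA measured by RT-PCR, 6-FAM labelling, HpaI digestion and capillary electrophoresis. Bidirectional fitting versus DMSO.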

Experiment [4] can be described thus: ATG_M_19_TRANS: Attagene TRANS-FACTORIAL HepG2 Assay for M19 Transcription Factor (Internal Marker) (AID 2282974). The note with it: HepG2 Attagene TRANS-FACTORIAL M19 internal marker reporter. The gist of the method:
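Fluorescence of 6-FAM-labelled reporter cDNA fragments, separated by capillary electrophoresis, served as the readout. These derived from HepG2 cells carrying transfected GAL4-UAS reporter units after 24 h dosing, with DMSO as negative control.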

Experiment [5] deals with Bile acid receptor (Homo sapiens) (UniProt Q96RI1). In words: ATG_FXR_TRANS: Attagene TRANS-FACTORIAL HepG2 Assay for Farnesoid X Receptor (FXR) (AID 2282979).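 Further: hits raise reporter mRNA above DMSO so AC50 marks FXR activation.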 Particulars: HepG2 Attagene TRANS FXR-GAL4 reporter transcription. In a few lines:
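HepG2 cells transiently transfected with reporter constructs in which a chimeric FXR-GAL4 protein drives a GAL4-UAS reporter; 24 h compound exposure. Reporter mRNA measured by RT-PCR, FAM labelling, HpaI digestion and capillary electrophoresis; gain-of-signal versus DMSO.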

Experiment [6] has as its target Hepatocyte nuclear factor 4-alpha (Homo sapiens) (UniProt P41235). Nature of the experiment: ATG_HNF4a_TRANS: Attagene TRANS-FACTORIAL HepG2 Assay for human Hepatocyte Nuclear Factor 4 alpha (HNF4a) (AID 2282982). Particulars: HepG2 HNF4a transactivation reporter, mRNA readout. In a few lines:
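Readout is fluorescent reporter-transcript fragments resolved by capillary electrophoresis after RT-PCR from HepG2 cells dosed for 24 h. Cells carried transfected GAL4-UAS reporter constructs measuring exogenous NR-GAL4 chimera activity; DMSO served as baseline.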

The nature of experiment [7]: ATG_M_06_TRANS: Attagene TRANS-FACTORIAL HepG2 Assay for M06 Transcription Factor (Internal Marker) (AID 2282983). The note with it: HepG2 Attagene TRANS M06 internal marker reporter. The gist of the method: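 HepG2 cells transiently transfected with multiplexed GAL4-UAS reporter transcription units; after 24 h compound exposure, reporter mRNA measured by RT-PCR, FAM-labelled primer extension, HpaI digestion and capillary electrophoresis. Gain-of-signal fitted versus DMSO baseline; background control readout.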

Experiment [8] deals with Nuclear receptor subfamily 4 group A member 2 (Homo sapiens) (UniProt P43354). Nature of the experiment: ATG_NURR1_TRANS: Attagene TRANS-FACTORIAL HepG2 Assay for human Nuclear Receptor Related Protein 1 (NURR1) (AID 2282985). Particulars: HepG2 Attagene TRANS reporter, mRNA readout. In a few lines:
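Transient transfection of HepG2, human liver cells, with multiple GAL4-UAS reporter transcription units. Cells dosed 24 h, RNA isolated, reverse-transcribed, PCR-amplified, FAM-labelled, HpaI-digested, sized by capillary electrophoresis. DMSO served as negative control.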

In experiment [9] the target is Transcriptional activator Myb (Homo sapiens) (UniProt P10242). In words: ATG_Myb_CIS: Attagene CIS-FACTORIAL HepG2 Assay for human Myeloblastosis (Myb) Proto-Oncogene Transcription Factor (AID 2282986; active means hit-call score of the fitted dose curve at least 0.9, where 1 is the maximum; inactive means score below 0.9). The note with it: HepG2 Attagene CIS-FACTORIAL Myb reporter transcription; actives raise or lower the signal. In a few lines: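 Reporter transcript levels, quantified by fluorescent RT-PCR and capillary electrophoresis, serve as the read-out. Transfected HepG2 cells carrying cis-promoter reporter units are dosed for 24 hours, and curves are fitted bidirectionally against DMSO controls.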

Experiment [10] deals with Nuclear respiratory factor 1 (Homo sapiens) (UniProt Q16656). In words: ATG_NRF1_CIS: Attagene CIS-FACTORIAL HepG2 Assay for human Nuclear Respiratory Factor 1 (NRF1) Orphan Gene (AID 2282987; active means hit-call score of the fitted dose curve at least 0.9, where 1 is the maximum; inactive means score below 0.9). Particulars: HepG2 NRF1 cis-element reporter, Attagene multiplex; actives raise or lower the signal. In a few lines:
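Multiplexed cis-reporter assay, HepG2 cells, 24 h treatment. Total RNA → oligo(dT) RT → PCR with reporter-specific primers → 6-FAM primer extension → HpaI cut → CE. Bidirectional fit vs DMSO.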

The nature of experiment [11]: ATG_NFI_CIS: Attagene CIS-FACTORIAL HepG2 Assay for human Nuclear Factor I (NFI) (AID 2282989; active means hit-call score of the fitted dose curve at least 0.9, where 1 is the maximum; inactive means score below 0.9). Particulars: HepG2 cis-regulatory reporter, NFI response element transcription; actives raise or lower the signal. The gist of the method:
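Reporter transcripts were measured by RT-PCR with fluorescent primer extension and capillary electrophoresis 24 h post-treatment. HepG2 cells carried transiently transfected cis-regulated reporter constructs reporting endogenous factor activity; gain or loss fitted against DMSO baseline.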

Experiment [12] concerns the target Myc proto-oncogene protein (Homo sapiens) (UniProt P01106). In words: ATG_Myc_CIS: Attagene CIS-FACTORIAL HepG2 Assay for human Myelocytomatosis (Myc) Proto-Oncogene Transcription Factor (AID 2282990; active means hit-call score of the fitted dose curve at least 0.9, where 1 is the maximum; inactive means score below 0.9). Particulars: HepG2, Attagene cis-reporter transcription factor activity; actives raise or lower the signal. In a few lines: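 HepG2, transient MRTU transfection (cis promoters, endogenous TFs); 24 h dosing; TriZol RNA → oligo(dT) RT → PCR → 6-FAM primer extension → HpaI cut → CE. Bidirectional fit vs DMSO.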

Experiment [13] deals with Oxysterols receptor LXR-alpha (Homo sapiens) (UniProt Q13133). Nature of the experiment: ATG_LXRa_TRANS: Attagene TRANS-FACTORIAL HepG2 Assay for human Liver X Receptor alpha (LXRa) (AID 2282980). The note with it: HepG2 Attagene TRANS reporter, LXRa transactivation. The gist of the method:
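HepG2 cells were transiently transfected with multiplexed reporter units driven by chimeric LXRa–GAL4 fusion proteins, then dosed for 24 h. Reporter mRNA was quantified by RT-PCR, fluorescent labelling and capillary electrophoresis; gain of signal fitted against DMSO baseline.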

Experiment [14] can be described thus: ATG_M_32_TRANS: Attagene TRANS-FACTORIAL HepG2 Assay for M32 Transcription Factor (Internal Marker) (AID 2282984). Particulars: HepG2 Attagene TRANS M32 internal marker reporter. The gist of the method:
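Measures reporter mRNA induction in human HepG2 liver cells after 24 h chemical treatment. Transcripts from transiently transfected GAL4-UAS reporter units are amplified, fluorescently labelled and sized by capillary electrophoresis; gain of signal relative to DMSO.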

Experiment [15] addresses Oxysterols receptor LXR-beta (Homo sapiens) (UniProt P55055). In words: ATG_LXRb_TRANS: Attagene TRANS-FACTORIAL HepG2 Assay for human Liver X Receptor beta (LXRb) (AID 2282981). Particulars: HepG2 Attagene TRANS GAL4-LXRb reporter, mRNA. In a few lines: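 Transient transfection HepG2 (multiplexed RTUs, GAL4-UAS); NR-Gal4 chimera; 24 h exposure; RNA → RT-PCR → 6-FAM primer extension → HpaI → CE; increase vs DMSO.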

The target in experiment [16] is Androgen receptor (Homo sapiens) (UniProt P10275). In words: ATG_AR_TRANS: Attagene TRANS-FACTORIAL HepG2 Assay for human Androgen Receptor (AR) (AID 2282973). Particulars: HepG2 Attagene TRANS-FACTORIAL AR reporter transcription. In a few lines:
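HepG2 cells transiently transfected with multiplexed GAL4-UAS reporter units and chimeric NR-Gal4 fusion; 24 h compound exposure. Reporter mRNA measured by RT-PCR, 6-FAM labelling, HpaI digestion and capillary electrophoresis; gain-of-signal fitted relative to DMSO baseline.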

As usually defined, the AC50 is the concentration at which the activity in the assay is half-maximal.

SMILES strings stand for the structures. Records with an inconclusive call do not appear. Calls of active or inactive are those of the source. How the source made its calls, unless noted: active means hit-call score of the fitted dose curve at least 0.9, where 1 is the maximum; inconclusive means response in the unintended direction; inactive means score below 0.9.

Chain of Nuclear receptor subfamily 1 group I member 3 (Homo sapiens) (Q14994 whole entry, looked up, the tested form may be a part): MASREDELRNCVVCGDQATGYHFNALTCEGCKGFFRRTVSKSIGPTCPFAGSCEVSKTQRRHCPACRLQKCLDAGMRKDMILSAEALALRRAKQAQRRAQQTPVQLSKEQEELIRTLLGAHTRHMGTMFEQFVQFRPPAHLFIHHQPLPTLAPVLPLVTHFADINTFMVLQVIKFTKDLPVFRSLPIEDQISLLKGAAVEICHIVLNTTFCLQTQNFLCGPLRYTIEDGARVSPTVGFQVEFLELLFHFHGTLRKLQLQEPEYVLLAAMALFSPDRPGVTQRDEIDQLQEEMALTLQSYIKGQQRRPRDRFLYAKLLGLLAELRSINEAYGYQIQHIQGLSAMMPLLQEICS
Chain of Hepatocyte nuclear factor 4-alpha (Homo sapiens) (P41235 whole entry, looked up, the tested form may be a part): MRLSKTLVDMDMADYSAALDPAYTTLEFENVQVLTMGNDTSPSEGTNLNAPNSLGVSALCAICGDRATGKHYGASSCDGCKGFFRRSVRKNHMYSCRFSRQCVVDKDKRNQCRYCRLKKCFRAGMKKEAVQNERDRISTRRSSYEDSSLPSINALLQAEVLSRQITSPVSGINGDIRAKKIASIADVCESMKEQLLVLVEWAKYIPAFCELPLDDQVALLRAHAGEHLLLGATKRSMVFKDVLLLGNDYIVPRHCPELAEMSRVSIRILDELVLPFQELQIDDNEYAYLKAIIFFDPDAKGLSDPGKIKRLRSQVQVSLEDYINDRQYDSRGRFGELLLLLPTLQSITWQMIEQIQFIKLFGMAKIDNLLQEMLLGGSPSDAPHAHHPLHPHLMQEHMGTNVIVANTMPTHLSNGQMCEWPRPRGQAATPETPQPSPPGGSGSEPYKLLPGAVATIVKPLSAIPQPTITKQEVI
Chain of Oxysterols receptor LXR-alpha (Homo sapiens) (Q13133 whole entry, looked up, the tested form may be a part): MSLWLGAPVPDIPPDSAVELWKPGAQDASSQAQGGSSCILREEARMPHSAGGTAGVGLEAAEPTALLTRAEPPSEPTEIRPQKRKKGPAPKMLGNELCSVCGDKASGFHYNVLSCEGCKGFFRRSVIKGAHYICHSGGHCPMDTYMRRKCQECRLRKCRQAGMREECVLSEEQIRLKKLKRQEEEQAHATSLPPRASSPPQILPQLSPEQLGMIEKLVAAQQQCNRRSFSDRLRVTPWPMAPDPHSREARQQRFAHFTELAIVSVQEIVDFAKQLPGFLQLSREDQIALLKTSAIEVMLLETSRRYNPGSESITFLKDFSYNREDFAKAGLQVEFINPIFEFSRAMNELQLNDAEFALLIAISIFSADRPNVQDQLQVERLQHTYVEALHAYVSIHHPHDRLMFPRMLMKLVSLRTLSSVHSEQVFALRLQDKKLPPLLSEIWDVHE
Chain of X-box-binding protein 1 (Homo sapiens) (P17861 whole entry, looked up): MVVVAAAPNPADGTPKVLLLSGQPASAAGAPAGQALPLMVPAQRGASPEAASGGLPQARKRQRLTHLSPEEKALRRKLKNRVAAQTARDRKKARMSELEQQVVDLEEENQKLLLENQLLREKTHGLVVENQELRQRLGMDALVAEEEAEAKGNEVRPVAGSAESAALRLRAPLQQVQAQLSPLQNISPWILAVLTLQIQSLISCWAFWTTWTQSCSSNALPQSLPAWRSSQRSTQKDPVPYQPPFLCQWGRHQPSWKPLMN
Chain of Nuclear respiratory factor 1 (Homo sapiens) (Q16656 whole entry, looked up): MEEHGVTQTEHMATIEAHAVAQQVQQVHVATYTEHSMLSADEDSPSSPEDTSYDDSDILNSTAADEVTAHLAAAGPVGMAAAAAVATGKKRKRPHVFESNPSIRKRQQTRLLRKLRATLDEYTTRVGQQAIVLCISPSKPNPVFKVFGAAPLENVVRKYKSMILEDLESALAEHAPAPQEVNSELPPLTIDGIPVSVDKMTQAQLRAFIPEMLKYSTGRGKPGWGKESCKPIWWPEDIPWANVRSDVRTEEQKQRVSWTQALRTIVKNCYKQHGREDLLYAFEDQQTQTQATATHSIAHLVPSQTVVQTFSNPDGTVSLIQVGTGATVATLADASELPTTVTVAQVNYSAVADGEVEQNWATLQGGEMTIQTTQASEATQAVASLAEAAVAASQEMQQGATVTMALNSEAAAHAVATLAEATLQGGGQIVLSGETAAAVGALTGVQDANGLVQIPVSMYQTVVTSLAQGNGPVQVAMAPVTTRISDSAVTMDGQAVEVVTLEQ
Chain of Estrogen receptor (Homo sapiens) (P03372 whole entry, looked up, the tested form may be a part): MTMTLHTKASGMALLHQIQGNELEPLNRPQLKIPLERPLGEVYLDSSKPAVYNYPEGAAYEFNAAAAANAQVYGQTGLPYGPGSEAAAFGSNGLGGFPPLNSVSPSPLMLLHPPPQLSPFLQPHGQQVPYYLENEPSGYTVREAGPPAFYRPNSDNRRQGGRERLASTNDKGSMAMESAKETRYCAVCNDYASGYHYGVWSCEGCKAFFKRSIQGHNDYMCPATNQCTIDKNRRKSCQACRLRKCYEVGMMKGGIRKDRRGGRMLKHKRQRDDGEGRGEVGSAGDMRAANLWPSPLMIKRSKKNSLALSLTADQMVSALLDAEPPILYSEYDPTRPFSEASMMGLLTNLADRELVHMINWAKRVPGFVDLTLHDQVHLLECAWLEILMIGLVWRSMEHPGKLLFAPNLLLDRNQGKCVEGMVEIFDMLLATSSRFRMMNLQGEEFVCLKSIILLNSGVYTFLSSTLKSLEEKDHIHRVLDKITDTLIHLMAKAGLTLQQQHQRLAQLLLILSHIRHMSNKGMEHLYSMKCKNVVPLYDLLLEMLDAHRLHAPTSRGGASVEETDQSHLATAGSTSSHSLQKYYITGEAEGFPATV
Chain of Transcriptional activator Myb (Homo sapiens) (P10242 whole entry, looked up): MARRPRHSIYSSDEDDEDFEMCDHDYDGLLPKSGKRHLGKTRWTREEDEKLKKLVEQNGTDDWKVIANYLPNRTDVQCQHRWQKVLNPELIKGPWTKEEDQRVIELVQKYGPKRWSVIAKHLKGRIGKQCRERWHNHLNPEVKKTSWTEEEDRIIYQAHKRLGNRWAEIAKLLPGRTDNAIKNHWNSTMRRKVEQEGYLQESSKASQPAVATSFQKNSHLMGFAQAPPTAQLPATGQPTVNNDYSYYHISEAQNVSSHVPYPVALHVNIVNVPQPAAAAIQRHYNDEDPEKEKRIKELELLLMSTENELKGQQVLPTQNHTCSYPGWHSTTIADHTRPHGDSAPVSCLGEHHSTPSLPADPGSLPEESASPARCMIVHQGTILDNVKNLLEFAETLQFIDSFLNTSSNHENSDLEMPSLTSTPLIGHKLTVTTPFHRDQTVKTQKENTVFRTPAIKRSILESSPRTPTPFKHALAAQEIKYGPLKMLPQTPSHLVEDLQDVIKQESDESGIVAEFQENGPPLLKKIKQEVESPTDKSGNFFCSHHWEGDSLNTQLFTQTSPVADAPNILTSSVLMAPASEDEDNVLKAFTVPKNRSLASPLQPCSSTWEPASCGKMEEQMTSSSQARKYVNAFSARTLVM
Chain of Bile acid receptor (Homo sapiens) (Q96RI1 whole entry, looked up, the tested form may be a part): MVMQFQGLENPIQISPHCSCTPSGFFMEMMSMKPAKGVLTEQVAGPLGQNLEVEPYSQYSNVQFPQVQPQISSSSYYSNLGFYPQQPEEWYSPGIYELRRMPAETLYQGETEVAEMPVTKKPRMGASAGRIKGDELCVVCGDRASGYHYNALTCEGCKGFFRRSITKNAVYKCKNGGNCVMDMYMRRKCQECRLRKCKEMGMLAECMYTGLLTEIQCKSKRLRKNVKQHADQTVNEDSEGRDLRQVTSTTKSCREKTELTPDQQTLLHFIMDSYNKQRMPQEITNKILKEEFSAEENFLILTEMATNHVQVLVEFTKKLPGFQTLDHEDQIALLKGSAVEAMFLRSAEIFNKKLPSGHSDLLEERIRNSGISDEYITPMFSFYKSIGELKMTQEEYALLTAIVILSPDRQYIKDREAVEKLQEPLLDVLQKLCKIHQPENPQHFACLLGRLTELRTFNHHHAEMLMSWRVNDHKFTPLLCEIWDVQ
Chain of Myc proto-oncogene protein (Homo sapiens) (P01106 whole entry, looked up): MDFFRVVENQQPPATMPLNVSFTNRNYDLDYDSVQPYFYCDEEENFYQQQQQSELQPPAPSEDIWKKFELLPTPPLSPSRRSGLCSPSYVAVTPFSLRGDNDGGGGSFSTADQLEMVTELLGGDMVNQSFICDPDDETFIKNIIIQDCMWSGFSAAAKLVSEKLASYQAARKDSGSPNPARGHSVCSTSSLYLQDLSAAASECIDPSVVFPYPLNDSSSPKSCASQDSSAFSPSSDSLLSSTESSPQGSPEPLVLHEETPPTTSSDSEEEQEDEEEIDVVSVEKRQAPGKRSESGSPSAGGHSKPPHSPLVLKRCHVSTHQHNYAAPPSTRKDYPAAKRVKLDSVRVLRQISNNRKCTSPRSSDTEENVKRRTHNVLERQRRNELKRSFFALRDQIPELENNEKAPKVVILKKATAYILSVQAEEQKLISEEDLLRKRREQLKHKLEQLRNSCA
Chain of Oxysterols receptor LXR-beta (Homo sapiens) (P55055 whole entry, looked up, the tested form may be a part): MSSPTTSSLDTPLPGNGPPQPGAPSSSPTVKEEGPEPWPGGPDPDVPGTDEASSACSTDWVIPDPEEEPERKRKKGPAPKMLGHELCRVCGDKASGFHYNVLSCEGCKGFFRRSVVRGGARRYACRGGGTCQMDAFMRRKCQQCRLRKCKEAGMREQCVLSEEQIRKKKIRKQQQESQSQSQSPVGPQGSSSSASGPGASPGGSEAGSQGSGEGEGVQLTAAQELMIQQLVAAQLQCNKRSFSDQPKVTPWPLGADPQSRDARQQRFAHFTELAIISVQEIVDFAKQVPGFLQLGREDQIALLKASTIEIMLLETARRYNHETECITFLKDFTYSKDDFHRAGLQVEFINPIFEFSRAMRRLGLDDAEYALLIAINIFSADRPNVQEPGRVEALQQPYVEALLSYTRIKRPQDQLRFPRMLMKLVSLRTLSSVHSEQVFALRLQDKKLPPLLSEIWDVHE

For the compound `CC(C)[C@@H](Nc1ccc(C(F)(F)F)cc1Cl)C(=O)OC(C#N)c1cccc(Oc2ccccc2)c1` (stereo not given in full), the call in experiment [1], in experiment [2], in [3], in [4], in experiment [5] and in experiment [6] was inactive. The outcome in experiment [7], in experiment [8], in [9], in [10], in experiment [11] and in experiment [12] was inactive.
Consider `CCOCn1c(-c2ccc(Cl)cc2)c(C#N)c(Br)c1C(F)(F)F`, for which the compound was called inactive in experiment [1], in [2], in [5], in experiment [13], in [6] and in [7]. The compound was classed as inactive in [14], in experiment [8] and in experiment [10]. Moreover, the AC50 in experiment [3] is 2.71 µM (active); in experiment [9] it was 78.8 µM (active); in experiment [11], 48.7 µM (active); in experiment [12] it was 150 µM (active).
For `CC(C)(COCC1CO1)COCC1CO1` (stereo not given), the compound was called inactive in experiment [1], in [2], in experiment [3], in [4], in experiment [5] and in experiment [14]. Moreover, the call in experiment [9], in [10], in [11] and in experiment [12] was inactive.
For the compound `ClCc1ccccc1CCl`, the compound was called inactive in experiment [1], in experiment [2], in experiment [13], in experiment [15], in experiment [6] and in experiment [7]. The compound was classed as inactive in [14], in experiment [9], in [10] and in experiment [11]. For the same compound, the AC50 was 12.6 µM (active) in experiment [3] and 33.4 µM (active) in experiment [12].
Take `COP(=S)(OC)Oc1cc(Cl)c(I)cc1Cl`: the call in experiment [1], in [16], in experiment [4], in experiment [5], in [13] and in experiment [15] was inactive. The call in experiment [7], in experiment [14] and in experiment [12] was inactive. Further, the AC50 is 38.6 µM (active) in experiment [3], 49.5 µM (active) in [9], 55.6 µM (active) in experiment [10] and 29.1 µM (active) in [11].

The values above are taken from PubChem BioAssay (EPA / NIEHS).
